In PubChem BioAssay AID1117319 (Southern Research Institute, 2015):
Screen size: about 260,000 compounds; about 1,500 (0.58%) were called active. Another 5% or so got no clear call; they are omitted.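 Rule for the calls: active = inhibition above a set limit at one or more doses, reproduced on every date tested; inconclusive = results disagree between test dates, or hit never tested in dose response; inactive = the rest.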 A selection follows. Entries with a potency or affinity are not part of this list.

The molecules below were run against Virion infectivity factor (Human immunodeficiency virus type 1 group M subtype B (isolate BH10)) + Virion infectivity factor (Human immunodeficiency virus type 1 group M subtype B (isolate BRU/LAI)) + Virion infectivity factor (Human immunodeficiency virus type 1 group M subtype B (isolate PCV12)) + Virion infectivity factor (Human immunodeficiency virus type 1 group M subtype B (isolate HXB2)) + DNA dC->dU-editing enzyme APOBEC-3G (Homo sapiens) (UniProt P69720+P69721+P69722+P69723+Q9HC16) (assay: HIV-1 Vif–A3G interaction blockers – biochemical, TR-FRET, GST-Vif 1-94, biotin-A3G peptide, dose response retest, primary screen (AID 1117319;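 note: Vif residues 1-94 fused to GST binding biotinylated APOBEC3G peptide 110-148; 0% = full assay without inhibitor and 100% = GST in place of GST-Vif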)). Settings: TR-FRET GST-Vif / biotin-A3G peptide binding; active compounds read high.

inhibition, inactive:
NNC(=O)C1CC1c1ccc(Cl)cc1 (stereo not drawn) -1.47%
CC(C)NC(=O)C1CCN(C2CCN(Cc3nc(C(C)C)cs3)CC2)CC1 10.5%
CC(=O)C(Sc1nc(NC(C)(C)C)nc(N(C)C)n1)C(C)=O -1.75%
O=C(CCNS(=O)(=O)c1ccc(Br)s1)Nc1ccc(Cl)cc1 -2.43%
COC(=O)c1ccc(CC(=O)c2ccc(O)cc2O)o1 21.4%
CCOC(=O)c1ccc(CC(=O)c2ccc(O)cc2O)o1 16.6%
CCOC(=O)c1ccc(CC(=O)c2oc3cc(O)ccc3c2C)o1 29.3%
Cc1cc(O)cc(O)c1C(=O)Cc1ccccc1 31%
Cc1onc(-c2c(Cl)cccc2Cl)c1C(N)=O 3.21%
Cc1nnc(-c2cccc(Br)c2)c2cn(-c3ccc(Br)cc3)nc12 -35.9%
CC(C)Oc1cc(NC(=O)CS(=O)(=O)CC(=O)N(C)C)c(Cl)cc1Cl 4.46%
COc1ccccc1CNC(=O)COc1ccc2c(c1)CCC2 -14.6%
O=C(COc1ccc2c(c1)CCC2)NCc1ccccc1 6.52%
COc1cccc(COC(=O)C2CC(=O)N(Cc3ccccc3)C2)c1OC (stereo not drawn) 4.65%
Cc1cc2nc(C)n(CCCNC(=O)Nc3ccc(C#N)cc3)c2cc1C -0.77%
CCOc1ccc(NC(=O)NCCCn2c(C)nc3cc(C)c(C)cc32)cc1 3.24%
CCCCSc1nnc(CCCCCNC(=O)OC(C)(C)C)o1 1.82%
CN(C)S(=O)(=O)c1ccc(C(=O)OCC(=O)Nc2ccc(OC(F)F)cc2)cc1 -3.03%
NNC(=O)CCc1c[nH]c2ccccc12 1.22%
NC(=O)CCc1c[nH]c2ccccc12 14.6%
O=C(NC(=O)c1cccc(F)c1)Nc1nc(-c2ccc(F)cc2)cc(C(F)(F)F)n1 0.6%
Cc1nc([N+](=O)[O-])cn1CC(=O)c1ccc(F)cc1 -8.97%
CCn1c(SCC(=O)N2CCCc3ccccc32)nc2ccccc2c1=O -1.92%
CN(C(=O)c1ccccc1C(=O)OCC(=O)Nc1ccccc1)c1ccccc1 -8.92%
O=C(CCNS(=O)(=O)c1ccc(Br)s1)NCc1ccc2c(c1)OCO2 -6.46%
CCO[C@@H]1OC(C(=O)NCc2ccccc2)=C[C@H](c2coc3ccccc3c2=O)[C@H]1CCCO 6.31%
Cc1cc(C)c(C(=O)/C=C/c2cccs2)c(=O)[nH]1 1.47%
Cc1ccc(/C=C/C(=O)c2c(C)cc(C)[nH]c2=O)cc1 -2.58%
